The source of these data is PubChem BioAssay (EPA / NIEHS).

Experiment [1] in a line: ATG_XTT_Cytotoxicity: Cytotoxicity Assessment in the Attagene TRANS-FACTORIAL HepG2 Assay (AID 2283584).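 On AC50: cells exposed to compound for 24 h before reading; active means loss of viability signal versus DMSO baseline.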 Put shortly:
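XTT readout of cell number in transfected HepG2 cells, 24 h post-dosing; DMSO serves as negative control and baseline, with activity taken as loss of viability signal.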

Experiment [2] can be described thus: TOX21_p53_BLA_p2_viability: Viability Assessment in the Tox21 HCT-116 p53 Agonism Beta-lactamase Assay, Phase 2 (AID 2283591).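 Further: compound exposure lasted 16 h at 37 °C; actives lower the ATP signal meaning cytotoxicity.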 Put shortly: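 HCT116 p53-bla cells, 4000/well, dosed after 5 h plating (217-fold dilution of DMSO stocks) and incubated 16 h at 37C. Viability taken as cellular ATP by CellTiter-Glo luminescence after 30 min RT; signal loss marks cytotoxicity.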

Several values for one entry are separate records, joined by “and”; a condition that tells them apart may be missing. Equal entries are not always repeated. Records with an inconclusive call do not appear. Activity calls are given as the source filed them. How the source made its calls: active means hit-call score of the fitted dose curve at least 0.9, where 1 is the maximum; inconclusive means response in the unintended direction; inactive means score below 0.9.

What is called AC50 is the midpoint of the concentration-response curve, whichever way the signal moves. As for `O=c1[nH]c2ccccc2n1C1CCN(CCCC(c2ccc(F)cc2)c2ccc(F)cc2)CC1`, the AC50 in experiment [1] is 18.1 µM (active); in experiment [2], 13.8 µM (active) and 30.1 µM (active).
Take `O=C(O)c1cc(I)cc(I)c1I`: the outcome in experiment [1] and in experiment [2] was inactive.
In the case of `CC1(C)[C@H](/C=C2\CCSC2=O)[C@@H]1C(=O)OCc1coc(Cc2ccccc2)c1`, the result in experiment [1] and in experiment [2] was inactive.
Take `CC1(C)[C@H](C(=O)O[C@H](C#N)c2cccc(Oc3ccccc3)c2)[C@@H]1/C=C(\Cl)C(F)(F)F`: the outcome in experiment [1] and in experiment [2] was inactive.
With `CCOP(=S)(OCC)SCSc1cc(Cl)ccc1Cl`, the compound was classed as inactive in experiment [1] and in experiment [2].
As for `CN(C)c1ccc(N=O)cc1`, the call in experiment [1] was inactive. In addition, in experiment [2], the AC50 was 70.1 µM (active) and 70.5 µM (active).
Consider `CCOc1ccc(N)cc1`, for which the call in experiment [1] and in experiment [2] was inactive.
In the case of `Cc1cc(Cl)ccc1OCCCC(=O)O`, the result in experiment [1] and in experiment [2] was inactive.
Take `OC(c1ccc(Cl)cc1)(c1ccc(Cl)cc1)c1cccnc1`: the AC50 in experiment [1] was 67.7 µM (active); in experiment [2], 46.1 µM (active).
Turning to `CCN(CCO)CCO`, the call in experiment [1] and in experiment [2] was inactive.
With `OCC(c1ccc(Cl)cc1)c1ccc(Cl)cc1`, the result in experiment [1] was inactive. Besides, the AC50 in experiment [2] was 69.5 µM (active).
On to `CCOc1cc(C=O)ccc1O`, for which the compound was called inactive in experiment [1] and in experiment [2].
As for `BrCc1ccc(Br)cc1`, the compound was classed as inactive in experiment [1] and in experiment [2].
As to `O=C(NC(=O)c1c(F)cccc1F)Nc1cc(Cl)c(OC(F)(F)C(F)C(F)(F)F)cc1Cl` (centres undefined), the outcome in experiment [1] and in experiment [2] was inactive.
With `CCOP(=O)(OCC)OC(=CCl)c1ccc(Cl)cc1Cl`, the result in experiment [1] and in experiment [2] was inactive.
Consider `Cc1cc(-c2cc(C)c(N)c(C)c2)cc(C)c1N`, for which the call in experiment [1] and in experiment [2] was inactive.
On to `Nc1nc(=S)[nH][nH]1`, for which the compound was classed as inactive in experiment [1] and in experiment [2].
